Only a selection was taken, and hits are over-represented in it overall.
DUX4 inh = DUX4-mediated transcription inhibition; 293T-iDUX4 ZSCAN4-Gaussia luciferase reporter, 24 h; stronger effect = lower value; 37,000 tested, 0.8% active; activity change, negative = inhibition, % (concentration not given with the values);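 active means mean inhibition of at least 10% in the main channel, exceeding the control channel by a set limit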;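 further: 0% = median of neutral control wells and -100% = median of positive control wells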
Numbers without * were called inactive; ! = repeats disagree.

SMILES	DUX4 inh
CCC(=O)N1CCCCN2[C@@H](CO)[C@H](c3ccc(/C=C/c4ccccc4)cc3)[C@@H]2C1	-16*
C[C@H](CO)N1C[C@H](C)[C@@H](CN(C)C)OCc2ccccc2-c2c(n(C)c3ccccc23)C1=O	3
CCCNC(=O)N1CC2(C1)CN(Cc1ccccc1)[C@@H](CO)c1[nH]c3cc(OC)ccc3c12	-10*
COc1ccccc1CN(C)C[C@@H]1OCc2ccccc2-c2c(n(C)c3ccccc23)C(=O)N([C@@H](C)CO)C[C@@H]1C	-32*
Cc1ccc(S(=O)(=O)N2CC[C@@H]3[C@@H](CO)Nc4ccc(Br)cc4[C@@H]32)cc1	-2
C[C@@H]1CN([C@H](C)CO)C(=O)c2ccccc2-c2ccccc2CO[C@@H]1CN(C)Cc1ccc(C(F)(F)F)cc1	-25*
OC[C@@H]1[C@H](c2ccc(C#CC3(O)CCCC3)cc2)[C@H]2CN(Cc3ccncc3)CCCCN12	2
COc1ccc(S(=O)(=O)N2[C@@H]3CNC[C@H]2C3c2ccc(-c3ccncc3)cc2)cc1 (some centres undefined)	13
C[C@H](NC(=O)[C@H]1[C@H](CO)[C@H]2Cn3c(ccc(-c4ccccc4F)c3=O)[C@@H]1N2C)c1ccccc1	-1
COc1ccccc1C#Cc1ccc([C@H]2[C@H](CO)N3CCCCN(CCC(F)(F)F)C[C@@H]23)cc1	-61*
CN(C)C(=O)c1ccc(-c2ccc([C@@H]3[C@H](CO)N4CCCCN(CCC(F)(F)F)C[C@@H]34)cc2)cc1	3
COc1ccc(C#Cc2ccc3c(c2)[C@@H]2[C@@H](CCN2C(=O)c2ccccc2F)[C@H](CO)N3C)cc1	4
COc1ccc2c3c([nH]c2c1)[C@@H](CO)N(C(=O)c1ccncc1)CC31CCN(C(=O)NC(C)C)CC1	16
CN1C(=O)c2cc(NS(C)(=O)=O)ccc2OC[C@@H]2O[C@@H](CC(=O)NCc3ccccc3)CC[C@@H]21	0
CN(C)C(=O)c1cccc(-c2ccc(C3[C@@H]4CN(C(=O)Nc5ccccc5F)C[C@H]3N4)cc2)c1 (some centres undefined)	3
COc1cccc(NC(=O)C[C@H]2CC[C@@H]3[C@@H](COc4ccc(NC(=O)c5ccccc5F)cc4C(=O)N3C)O2)c1	0
Fc1cccc(CN2[C@@H]3CNC[C@H]2C3c2ccc(-c3ccccc3)cc2)c1 (some centres undefined)	16
O=C(c1ccc(F)cc1)N1CC[C@@H]2[C@H](CO)Nc3ccc(C#CC4CC4)cc3[C@@H]21	0
CN1CCCCN2[C@H](C1)[C@@H](c1ccc(C#CC3(O)CCCC3)cc1)[C@@H]2CO	-9
CN(C)c1ccc2c(c1)[C@@H]1C[C@@H](CC(=O)NCc3ccc4c(c3)OCO4)O[C@@H](CO)[C@@H]1O2	12
O=C(c1cccc(F)c1)N1CCCCN2[C@H](C1)[C@H](c1ccc(/C=C/c3ccccc3)cc1)[C@@H]2CO	-9
C[C@H](CO)N1C[C@H](C)[C@@H](CN(C)C(=O)c2ccccc2)OCCCC[C@H](C)Oc2ccc(NS(=O)(=O)c3ccc(F)cc3)cc2C1=O	2
COc1cccc(CN2C[C@@H]3N[C@H](C2)C3c2ccc(-c3ccncc3)cc2)c1 (some centres undefined)	-26*!
CC(=O)Nc1ccc2c(c1)C(=O)N(C)[C@H]1CC[C@H](CC(=O)NCc3ccc(Cl)cc3)O[C@H]1CO2	3
COc1ccc(C#Cc2ccc([C@H]3[C@H](CO)N4CCCCN(S(=O)(=O)c5ccccc5)C[C@@H]34)cc2)cc1	-30*
SMILES	DUX4 inh
COc1ccc2c3c([nH]c2c1)[C@@H](CO)N(Cc1ccncc1)CC31CCN(C(=O)CN(C)C)CC1	8
C[C@H](CO)N1C[C@H](C)[C@@H](CN(C)C(=O)Nc2ccccc2C(F)(F)F)OCc2ccccc2-c2c(n(C)c3ccccc23)C1=O	-6
Cc1noc(C)c1S(=O)(=O)N(C)C[C@@H]1Oc2c(NS(=O)(=O)c3cn(C)cn3)cccc2C(=O)N([C@H](C)CO)C[C@H]1C	-3
COc1ccc2c3c([nH]c2c1)[C@@H](CO)N(Cc1ccncc1)CC31CN(C(=O)c2cccnc2)C1	18
C(=C\c1ccc(C2[C@@H]3CN(Cc4ccccn4)C[C@H]2N3)cc1)/c1ccccc1 (some centres undefined)	-32*
O=C(c1ccc(F)cc1)N1CC[C@H]2[C@H](CO)Nc3ccc(C#Cc4ccccc4F)cc3[C@H]21	0
N#C[C@H]1[C@@H](c2ccccc2-c2ccc(F)cc2)[C@H](CO)N1C(=O)Cc1ccccc1	-4
COc1ccccc1-c1ccc(C2[C@@H]3CN(Cc4cccc(F)c4)C[C@H]2N3)cc1 (some centres undefined)	-48*
Cc1ccccc1-c1ccc([C@@H]2[C@@H](CO)N3CCCCN(S(=O)(=O)Cc4ccccc4)C[C@H]23)cc1	-45*
COc1ccc(C#Cc2ccc([C@@H]3[C@@H](CO)N4CCCCN(S(=O)(=O)c5ccccc5)C[C@H]34)cc2)cc1	-5
OC[C@@H]1[C@@H](c2ccc(C#CC3(O)CCCC3)cc2)[C@H]2CN(Cc3ccccc3F)CCCCN12	7
COc1ccc(NC(=O)N2CC(=O)N3[C@H](CO)[C@H](c4ccc(C5=CCCC5)cc4)[C@H]3C2)cc1	14
CCC(=O)N1C[C@H]2[C@@H](c3ccccc31)[C@H](CO)N2Cc1cc(F)ccc1F	1
CCS(=O)(=O)Nc1ccc2c(c1)C(=O)N(C)[C@@H]1CC[C@@H](CC(=O)NCc3ccccc3F)O[C@@H]1CO2	0
CN(C)C(=O)[C@H]1[C@H](CO)[C@H]2Cn3c(ccc(C4=CCCCC4)c3=O)[C@H]2N1Cc1ccc2c(c1)OCO2	6
C[C@@H]1CN([C@@H](C)CO)C(=O)c2c(c3ccccc3n2C)-c2ccccc2CO[C@H]1CN(C)Cc1ccc(-c2ccccc2)cc1	-2
COc1ccc2c3c([nH]c2c1)[C@@H](CO)N(C(=O)c1ccc(F)cc1)CC31CCN(C(=O)NC(C)C)CC1	-16*
O=C(c1ccncc1)N1C[C@@H]2N[C@H](C1)C2c1ccc(/C=C/c2ccccc2)cc1 (some centres undefined)	2
O=S(=O)(c1ccccc1F)N1[C@@H]2CNC[C@H]1C2c1ccc(-c2ccncc2)cc1 (some centres undefined)	-2
O=S(=O)(c1cccc(F)c1)N1[C@@H]2CNC[C@H]1C2c1ccc(-c2cccnc2)cc1 (some centres undefined)	-1
O=C(NC[C@H]1[C@H](c2ccccc2)[C@@H](CO)N1C(=O)C1CC1)NC1CCCC1	-5
COc1cccc(CN2[C@@H]3CNC[C@H]2C3c2ccc(-c3ccc(C#N)cc3)cc2)c1 (some centres undefined)	4
OC[C@H]1[C@H](c2ccc(C#CC3(O)CCCC3)cc2)[C@@H]2CN(Cc3ccncc3)CCCCN12	15
O=C(c1cccc(F)c1)N1CCCCN2[C@H](CO)[C@H](c3ccc(-c4ccccc4)cc3)[C@H]2C1	3
CC(C)(C)[S@](=O)N1Cc2cc(C(=O)N3CCCCC3)nc(-c3cccc(-c4cccc(C#N)c4)c3)c2[C@@H]1CCO	3
SMILES	DUX4 inh
C[C@H](CO)N1C[C@H](C)[C@@H](CN(C)C(=O)Nc2ccc3c(c2)OCO3)OCc2ccccc2-c2ccccc2C1=O	20
COc1ccc(NC(=O)N2C[C@@H]3N[C@H](C2)C3c2ccc(-c3cccnc3)cc2)cc1 (some centres undefined)	16
COc1ccc(C#Cc2ccc([C@@H]3[C@@H](CO)N4CCCCN(Cc5ccncc5)C[C@H]34)cc2)cc1	-26*
Cc1ccc(S(=O)(=O)N2[C@@H]3CNC[C@H]2C3c2ccc(-c3cccnc3)cc2)cc1 (some centres undefined)	-1
O=C(c1ccncc1)N1CC2(C1)[C@H](c1ccccc1)[C@H](CO)N2CC1CCCC1	-5
COc1ccc2c3c(n(C)c2c1)[C@H](CO)N(C)CC31CN(C(=O)NC(C)C)C1	5

High-throughput results from PubChem.
